Compound activity from PubChem BioAssay.
WT yeast gro inh = growth inhibition of WT yeast, mitochondrial fusion screen; mitochondrial fusion phenotypic screen, WT strain; inhibition, % at 10 µM; actives 2.1% (n = 190,000); AID 1362; in the data active means inhibition above about 58%; tested in S. cerevisiae
hDAT+cocaine = changed human dopamine transporter uptake under cocaine IC80; Q01959; LLC-PK1 hDAT cells, [14C]-dopamine uptake with cocaine IC80; actives deviate in either direction; B-score at 10 µM; actives 1.3% (n = 110,000);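 active means Z score or B-score, a plate-position-corrected score, falls beyond the plate's 99.7% confidence bounds, in either direction; inactive means both scores lie inside the 99.7% bounds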;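 further: scored against the spread of the other compound wells on the same plate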
Target sequence (Q01959 whole entry, looked up): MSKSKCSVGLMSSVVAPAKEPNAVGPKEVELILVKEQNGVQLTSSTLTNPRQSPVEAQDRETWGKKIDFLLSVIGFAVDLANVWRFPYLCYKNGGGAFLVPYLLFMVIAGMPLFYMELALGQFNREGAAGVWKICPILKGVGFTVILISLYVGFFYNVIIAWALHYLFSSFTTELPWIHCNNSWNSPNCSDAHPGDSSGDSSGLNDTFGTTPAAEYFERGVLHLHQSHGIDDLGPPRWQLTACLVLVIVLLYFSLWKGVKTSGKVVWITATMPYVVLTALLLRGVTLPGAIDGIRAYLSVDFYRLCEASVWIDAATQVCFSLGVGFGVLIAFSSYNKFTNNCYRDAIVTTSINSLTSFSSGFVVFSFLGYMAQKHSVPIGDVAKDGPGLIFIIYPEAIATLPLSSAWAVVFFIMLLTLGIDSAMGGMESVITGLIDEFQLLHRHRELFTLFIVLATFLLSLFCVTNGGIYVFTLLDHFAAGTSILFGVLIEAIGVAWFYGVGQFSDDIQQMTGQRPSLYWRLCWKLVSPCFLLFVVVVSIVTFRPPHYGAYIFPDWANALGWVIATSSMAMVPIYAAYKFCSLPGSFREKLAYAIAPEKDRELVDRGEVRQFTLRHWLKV
bCat KO growth = beta-catenin-lacking colon tumor cell growth suppression; HCT116 beta-catenin knockout viability, CellTiter-Glo, 60 h; stronger effect = lower value; viability, % at 10 µM; actives 1.5% (n = 140,000); AID 818;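 active means viability at or under a set limit, the compound median less 4 SD, cut at about 6% in these data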;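 further: 0% = Hyamine 1622 control at 20 µM and 100% = untreated cell control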
PTEN del growth = PTEN-deleted cell growth suppression; HCT116 PTEN-null viability, CellTiter-Glo, 60 h; stronger effect = lower value; AID 827; viability, % at 10 µM; actives 1.2% (n = 140,000);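 active means viability at or below a set limit, 4 SD under the median of all tested compounds, cut at about 3.7% in these data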;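 further: PTEN knockout HCT116 line with beta catenin targeted HCT116 as companion control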
* = called active by the depositor; . = no result given. Rows were chosen to be rich in hits. Some 3.6% of all compounds tested hit in one or more screens of this group.

SMILES	WT yeast gro inh	hDAT+cocaine	bCat KO growth	PTEN del growth
CCn1nc(C)c(/C=N/NC(=S)Nc2ccc(Cl)cc2Cl)c1C	12.5	.	10.3	3.8*
O=C(c1ccc2c(=O)n(CC3CCCO3)c(=S)[nH]c2c1)N1CCN(c2ccccc2)CC1 (centres undefined)	-14.2	0.055	1.1*	1.5*
O=C(CSc1nnc2scc(-c3ccccc3)n12)Nc1ccc2c(c1)OCCO2	73.0*	0.441	91.5	96.8
O=C1C=C(Nc2ccccc2O)c2ccccc2C1=O	27.4	-1.23	2.3*	1.8*
N#CC1=C(N)NC(SCc2ccc(Br)cc2)=C(C#N)C12CCCCC2	66.6*	.	60.6	50.4
N#CC(c1ccccc1)c1ccc2c(C(F)(F)F)cc(C(F)(F)F)nc2n1 (centres undefined)	73.9*	-0.183	14.0	8.4
O=c1cc(-c2ccc(C3CCCCC3)cc2)[nH][nH]1	68.8*	.	.	.
Cc1ccc(Sc2ccc(CN3CCCCC3)cc2[N+](=O)[O-])cc1	61.2*	.	.	.
C=C1c2ccccc2NC(=S)N1Cc1ccc2c(c1)OCO2	13.2	.	.	.
CCOc1cc(CNCCO)cc(Br)c1OCc1ccccc1Cl	97.7*	1.25	1.2*	1.4*
COCCNC(=S)Nc1cccc2cnccc12	0.6	.	.	.
COc1ccc(-n2nnc3c(=O)n(CC(=O)Nc4cc(C)on4)cnc32)cc1OC	6.9	.	.	.
COc1cc(-c2nc(=S)[nH][nH]2)cc(OC)c1OC	-13.2	.	.	.
CN1CCN(C(=O)c2cc(COc3c(F)cccc3F)on2)CC1c1ccccc1 (centres undefined)	79.5*	.	.	.
O=C(O)CN(c1ccccc1)S(=O)(=O)c1cc(C(F)(F)F)cc(C(F)(F)F)c1	-8.4	.	.	.
O=C(CSC1=NC2(CCCCC2)N=C1c1ccccc1)Nc1ccc2c(c1)OCCO2	23.7	.	80.8	65.9
COc1cccc(C(=O)Nc2c(C)nn(-c3ccccc3)c2C)c1	2.4	.	.	.
CCn1c(N2CCN(CC(=O)c3ccc(OC)cc3)CC2)nc2ccccc21	0.1	-7.62*	86.0	85.7
Cc1cc(C)n(-c2ccc(C(=O)N3CCC(CO)(Cc4ccccc4)CC3)cc2)n1	0.5	.	.	.
CCc1nnc(NC(=O)C2Cc3ccccc3CN2S(=O)(=O)c2ccc(C)cc2)s1 (centres undefined)	78.7*	0.486	64.9	72.0
Cc1ccc2[nH]c(=O)c(CN(Cc3ccc4c(c3)OCO4)Cc3nnnn3Cc3ccco3)cc2c1	-3.0	1.46	77.4	63.4
Cc1nnc(SCC(=O)Nc2cc(C(C)(C)C)nn2-c2ccccc2)s1	-1.0	.	94.7	95.6
Cc1ccc(S(=O)(=O)NCc2cn3c(C)csc3n2)cc1	0.4	-0.605	91.8	96.2
CCCCOC(=O)Cn1c2ccc(OC)cc2c2nc3ccccc3nc21	-2.3	-0.502	4.8*	3.1*
COC(=O)c1c(NC(=O)c2c(-c3ccccc3Cl)noc2C)sc2c1CCC2	74.9*	.	48.8	49.4
SMILES	WT yeast gro inh	hDAT+cocaine	bCat KO growth	PTEN del growth
S=C(NCc1ccc2[nH]c3c(c2c1)CCCC3)Nc1ccccc1	75.6*	-0.246	40.0	41.6
O=C(N/N=C1/CCc2ccccc21)C1CC1	5.1	.	.	.
Cc1ccc(C)c(SCC(=O)c2ccc[nH]2)c1	4.0	.	.	.
CC(C)(C)c1ccc(OCC(=O)N/N=C/c2cc(Br)ccc2OC(=O)c2ccco2)cc1	-8.2	.	4.8*	4.8
CN1C[C@H](C(=O)NC2(C)OC3(O)[C@@H]4CCCN4C(=O)[C@H](Cc4ccccc4)N3C2=O)CC2c3cccc4[nH]cc(c34)C[C@H]21 (some centres undefined)	.	3.97*	.	.
CCCCCCn1cnc2c(c1=O)c1nc3ccccc3nc1n2/N=C/c1ccco1	8.1	3.96*	95.8	95.7
CCC(C)NCCCCOc1ccc(C)cc1[N+](=O)[O-] (centres undefined)	-10.6	0.0116	95.5	105.5
O=S(=O)(NCCc1csc(-c2ccc(C(F)(F)F)cc2)n1)c1ccc2c(c1)OCCO2	73.8*	0.0881	76.1	84.1
COc1cc(/C=C(/C(=O)c2cccs2)c2nc3ccccc3[nH]2)cc(OC)c1O	18.0	-0.967	5.2*	2.5*
Cc1ccc(C(=O)N2CCN(c3ccc(NC(=O)COc4ccccc4C)cc3)CC2)cc1	43.5	.	.	.
COc1cc(OC)c(OC)cc1CN(C)C(c1ccccc1)c1nnnn1-c1ccccc1C (centres undefined)	24.3	1.01	73.3	71.9
OC1CCCN(c2c3c(nc4cc(-c5cccc(Cl)c5)nn24)CCC3)C1 (centres undefined)	67.4*	1.72	55.2	57.9
OCc1cn(-c2ccccc2)nc1-c1ccc(-c2nn(-c3ccccc3)cc2CO)cc1	-9.3	0.057	88.7	94.0
COc1ccc(-c2nn(C)c(=O)c3ccccc23)cc1CNC(=O)NC1CCCCC1	4.2	.	.	.
Cc1ccc(C)c(-n2nnnc2Sc2nnnn2-c2ccccc2)c1	-42.5	0.742	2.0*	1.8*
O=C(CSc1nc2c(cnn2-c2ccc(F)cc2)c(=O)[nH]1)N1CCOCC1	3.5	-7.85*	86.6	94.1
Cc1ccc(C(=O)c2coc3c2C(=O)C(=O)c2ccccc2-3)cc1	94.6	0.0977	1.8*	1.4*
COC(=O)c1ccccc1NC(=O)CSc1nnc(-c2cccnc2)n1N	3.3	.	.	.
O=C(N1CCCCC1)N1CCN(C(c2ccccc2)c2ccccc2)CC1	40.7	0.58	90.5	93.8
O=C(OCC(=O)N(Cc1ccccc1)C1CCS(=O)(=O)C1)c1cc2c(s1)CCCC2 (centres undefined)	32.1	.	90.2	85.8
OC1CCN(C(=S)NCCc2ccccc2)CC1	-3.8	0.104	104.7	100.8
COC(=O)Cc1sc(-c2ccccn2)nc1-c1ccccc1	9.0	.	.	.
O=C(NCc1ccncc1)C1CCCCC1	3.3	-7.99*	102.2	97.8
S=C1NCCc2ccccc2C1c1ccccc1Cl (centres undefined)	61.9*	0.512	94.3	95.7
CC(=O)Nc1cccc(-c2csc(Nc3cc(C)ccn3)n2)c1	52.9	3.12*	31.5	35.0
SMILES	WT yeast gro inh	hDAT+cocaine	bCat KO growth	PTEN del growth
Nc1nnnn1/N=C/c1cc(Cl)cc(Cl)c1OCc1ccc(Cl)cc1Cl	2.3	-0.0442	3.2*	4.2
COc1cccc(-c2cc3nc(-c4ccccc4)cc(N4CCCC(O)C4)n3n2)c1 (centres undefined)	69.2*	.	.	.
Cc1ccc(S(=O)(=O)Nc2ccc(NC(=O)Nc3cccc(C(F)(F)F)c3)cc2)cc1	15.6	.	1.2*	1.6*
CCOC(=O)c1c(-c2ccccc2)csc1NC(=O)CSc1nnc(C)s1	49.9	.	72.7	66.4
Cc1ccc(-c2nnc(N3CCN(c4ccccn4)CC3)c3ccccc23)cc1	46.1	0.759	3.5*	4.8
Cc1ccc(N2C(=N)/C(=C3/Nc4ccccc4S3)C(c3ccccc3)C2=O)cc1 (centres undefined)	82.6*	.	2.8*	1.8*
COCCN(C(=S)Nc1ccc(C)cc1C)C(C)c1ccco1 (centres undefined)	32.9	.	.	.
Cc1cc(Cl)ccc1NC(=S)NCCC(c1ccccc1)c1ccccc1	73.7*	1.32	82.9	78.0
OC1CCN(c2cc(-c3ccccc3)nc3cc(-c4ccc(F)cc4)nn23)CC1	-15.6	.	.	.
CS(=O)(=O)Nc1cccc2cccnc12	5.6	-1.69	11.2	11.5
CCC(C)NC(=O)Cn1c(COc2ccc(Cl)cc2Cl)nc2ccccc21 (centres undefined)	-4.7	.	84.6	86.6
CCSC1=C(C#N)C2(CCCC2)C(C#N)=C(N)N1	-24.4	-2.72*	81.6	80.8
Cc1nc2cc(-c3ccc(Cl)cc3)nn2c(C)c1CCC(=O)NC(C)c1ccc2c(c1)OCCO2 (centres undefined)	71.4*	1.25	53.5	52.9
COc1ccc(N=Nc2nc3cc(Br)c(Br)cc3n2C)c(OC)c1	61.1*	.	70.9	64.2
CN1CCN(CCCNC(=O)c2ccc(/C=C3\Sc4ccccc4N(Cc4ccccc4F)C3=O)cc2)CC1	49.0	.	.	.
COc1cccc(NC(=S)N/N=C2/CCCCc3ccccc32)c1	65.4*	.	72.4	71.7
